A selection: hits, their analogues and other compounds. The true share with any hit is near 19%.
TDP1 cell noCPT: qHTS for Inhibitors of human tyrosyl-DNA phosphodiesterase 1 (TDP1): qHTS in cells in absence of CPT; actives 15% (n = 420,000); Potency, µM (doses to about 46.2 µM), for inactives: at the highest dose activity change, negative = growth inhibition, usual class: inhibitors; AID 686978, 2013; DT40 Tdp1-/- hTDP1 cells, no CPT, ATP luminescence, 48 h; further: potency means the concentration at half of the fitted maximal effect; on the % scale 0 is the no-effect control and ±100 the full control effect; nearly all actives have a fitted effect of over 55% in size
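A cellular qHTS used chicken DT40 cells lacking endogenous Tdp1 but carrying stably transfected human TDP1. Compounds were applied without camptothecin, and cell growth kinetics were judged by ATP-dependent luminescence after ≥48 hr.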
TDP1 cell CPT: DT40-hTDP1 cell growth loss with CPT | Potency, µM (doses to about 46.2 µM), for inactives: at the top dose activity change, negative = growth inhibition, hits mostly inhibitors | chicken DT40 Tdp1-/-;hTDP1 cells + 20 nM CPT, ATP luminescence, 48 h | actives 12% (n = 420,000); further: potency means the concentration at half of the fitted maximal effect; on the % scale 0 is the no-effect control and ±100 the full control effect; nearly all actives have a fitted effect of over 55% in size
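Chicken DT40 Tdp1-/- cells stably complemented with human TDP1 were seeded at 400 cells/well in medium containing 20 nM camptothecin, exposed to pin-transferred compounds, and grown at 37 °C for at least 48 hr. Viability was read as ATP luminescence.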
TDP1 block: TDP1 (human) enzyme inhibition. Q9NUW8. recombinant TDP1, AlphaScreen DNA substrate cleavage. Potency, µM (highest dose often 130 µM), without a hit: at the top dose activity change, negative = inhibition, usual class: inhibitors. actives 0.28% (n = 350,000); further: potency means the concentration at half of the fitted maximal effect; on the % scale 0 is the no-effect control and ±100 the full control effect; nearly all actives have a fitted effect of over 40% in size
Target sequence (Q9NUW8 whole entry, looked up): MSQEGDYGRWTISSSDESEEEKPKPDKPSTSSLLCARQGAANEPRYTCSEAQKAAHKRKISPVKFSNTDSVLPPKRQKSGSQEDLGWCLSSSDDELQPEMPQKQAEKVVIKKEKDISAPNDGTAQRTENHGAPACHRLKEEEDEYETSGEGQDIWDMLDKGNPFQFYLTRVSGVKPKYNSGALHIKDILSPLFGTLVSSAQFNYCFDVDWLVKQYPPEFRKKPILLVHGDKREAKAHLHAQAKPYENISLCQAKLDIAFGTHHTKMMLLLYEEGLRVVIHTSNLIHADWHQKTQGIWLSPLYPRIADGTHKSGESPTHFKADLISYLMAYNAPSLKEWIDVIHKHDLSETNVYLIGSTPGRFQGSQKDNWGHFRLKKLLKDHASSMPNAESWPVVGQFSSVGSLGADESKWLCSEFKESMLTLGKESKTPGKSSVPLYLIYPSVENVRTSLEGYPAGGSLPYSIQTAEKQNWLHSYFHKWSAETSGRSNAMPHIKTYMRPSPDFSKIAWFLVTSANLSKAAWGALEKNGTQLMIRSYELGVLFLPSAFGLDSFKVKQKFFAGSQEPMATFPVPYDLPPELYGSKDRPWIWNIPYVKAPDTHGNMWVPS
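Compounds were preincubated with Tdp1 (1 nM final) for 15 min at room temperature before substrate (15 nM final) started a 5 min reaction; beads (10 ug/ml final) were then added for 10 min before AlphaScreen detection.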
IL1B secr inh: inhibitors of inflammasome signaling (IL-1 beta secretion); THP-1 LPS/ATP IL-1B secretion, AlphaLISA, 16 h; active compounds read low; activity change, % at 57.5 µM; actives 4.7% (n = 360,000); AID 743279; in the data active means activity change below about -50%; inconclusive means mostly about -30% to -49%; further: on the % scale 0 is the no-effect control and ±100 the full control effect
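Secreted IL-1B measured by AlphaLISA bead assay after 16 h compound exposure of THP-1 cells; compounds (final up to 57.5 uM) added 1 h before LPS (250 ng/mL) and ATP (1.25 mM) stimulation; lower signal means less secretion.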
TGFb inhibitor: TGF-b pathway inhibition; actives 1.2% (n = 410,000); Potency, µM (highest dose often 46.1 µM), without a hit: at the highest dose activity, negative = inhibition, actives largely listed as inhibitors; AID 588855; HepG2 CAGA-GFP TGF-b/SMAD3 reporter, GFP fluorescence, 18 h; TGF-beta stimulated, 500 pg/mL final; further: potency means the concentration at half of the fitted maximal effect; on the % scale 0 is the no-effect control and ±100 the full control effect; nearly all actives have a fitted effect of over 65% in size
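First, reporter cells (HEPG2 CAGA-GFP) rested 2 h at 37 degrees C. Next, compounds were pinned in and TGF-beta added to 500 pg/mL final. After 18 h, GFP was imaged per cell and summed per well.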
HepG2 viability: counter-screen for TGF-b inhibitors: cytotoxicity in HepG2 cells | HepG2 CAGA-GFP viability, ATP luminescence, 18 h | Potency, µM (titrated, usually from 46.1 µM), for the others: at the highest dose activity change, negative = cytotoxicity, hits mostly cytotoxic | actives 0.76% (n = 410,000) | AID 588856; further: potency means the concentration at half of the fitted maximal effect
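HepG2 CAGA-GFP cells (1000/well, DMEM with 1% FBS) received compound, then TGF-beta at 500 pg/mL final, and were incubated 18 hours at 37 degrees C. Viability was read by CellTiter-Glo luminescence. Media-only wells were set as complete cell-killing and DMSO as no toxicity.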
An asterisk follows results filed as active; ? = inconclusive; · = no result given; [ ] = remark or other dose. Unless noted, the call rests on the fitted dose curve; in most records, active means well fitted curve in the direction sought with a large enough effect; inconclusive means small, poorly fitted or top-dose-only effect, or another doubt; inactive means no such curve, though single readings can be large; an effect the other way counts as inactive or inconclusive.

SMILES	TDP1 cell noCPT	TDP1 cell CPT	TDP1 block	IL1B secr inh	TGFb inhibitor	HepG2 viability
Cc1ccc(C)n1-c1cc(S(=O)(=O)N2CCOCC2)ccc1N1CCCC1	26µM*	21µM*	4%	-11	-7%	-11%
CC(=O)NCC(=O)NCC1Cc2cc(C)cc(-c3ccccn3)c2O1 (centres undefined)	2%	6%[9.04 µM]	·	·	·	·
Cc1ccc(C(C)C)c(OCC(O)CN(C)Cc2ccccc2)c1 (centres undefined)	?	23µM*	·	-85*	16µM*	-154%
CCc1ccc(C(=O)NCc2ccc(Cl)cc2Cl)cc1	-5%	2%	-3%	-52*	-9%	-25%
CCc1ccc2c(c1)C(=O)C(=O)N2CCS(=O)(=O)c1ccccc1	2.6µM*	2.9µM*	3%	26	?	-8%
CCOC(=O)C1Nc2ccccc2C2c3ccccc3CC12 (centres undefined)	2.6µM*	21µM*	·	-10	?	-47%
Cc1cn(C2OC(COC(=O)c3ccccc3)C(O)C2O)c(=O)[nH]c1=O (centres undefined)	5%	10%	11%	15	-1%	9%
O=C(Nc1nc2ccccc2[nH]1)c1cccc(Br)c1	?	?	11%	9	-10%	-19%
COc1ccc(S(=O)(=O)N2CCCCC2)cc1NC(=O)CNc1ccccc1C(C)=O	?	23µM*	3%	19	-4%	-15%
CCCCNCc1nc2ccccc2c(=O)[nH]1	-28%	-16%	8%	-52*	-2%	-6%
Cc1ccc(C(=O)Nc2nc3ccccc3c(=O)s2)cc1	18µM*	18µM*	6%	-94*	?	-40%
COc1ccc(-c2csc(NC(=S)NC(=O)c3ccc(S(=O)(=O)N(C)C)cc3)n2)cc1OC	?	?	2%	29	5%	-16%
COC(=O)C1=C(C(=O)OC)[C@@H]2N(C)c3ccc(OC)cc3[C@@]23C[C@@H](C(=O)OC)N(S(=O)(=O)c2ccc(C(F)(F)F)cc2)C3=N1	·	·	14%[12.3 µM]	·	·	·
Cc1cc(C)cc(-c2cc3c(c(-c4c(O)c(-c5cc(C)cc(C)c5)cc5c4CCCC5)c2O)CCCC3)c1	·	·	12%	·	·	·
CC(C)NC(=O)N(C)C[C@H]1OCCCC[C@H](C)Oc2ccc(NS(=O)(=O)c3ccccc3)cc2C(=O)N([C@H](C)CO)C[C@H]1C	4%	-1%	·	7	24%	15%
O=C(NCc1cccnc1)c1cc(C2CCCCN2S(=O)(=O)c2cccc3cccnc23)on1 (centres undefined)	?	12µM*	·	20	4%	-6%
Cn1c(Oc2ccc(F)cc2)nc2c1c(=O)n(Cc1ccccc1Cl)c(=O)n2C	12µM*	23µM*	-2%	·	-5%	-3%
CC1(C(=O)NS(=O)(=O)C2CC2)CCN(C(=O)c2cccc(OC(F)(F)F)c2)C1 (centres undefined)	?	?	·	19	?	-9%
O=C(Nc1cccc(-c2cccc(Cl)c2)c1)C1CCN(Cc2ccccn2)CC1	26µM*	?	8%	-74*	?	-21%
COC(=O)c1cnn(-c2ccc(C(=O)Nc3cc(OC)c(OC)c(OC)c3)cc2)c1N	?	?	1%	·	7%	1%
Cc1cc(NCCCn2ccnc2)n2nc(-c3ccc(F)cc3)cc2n1	-25%	-19%	11%	-61*	-21%	-36%
CC1=C(C(=O)OC2CCCC2)C(c2ccc(Cl)cc2)CC(=O)N1 (centres undefined)	?	?	-4%[12.3 µM]	·	-11%	-7%
CCCn1c(=O)c2c(C(F)(F)F)cc(-c3ccco3)nc2n(CCC)c1=O	-11%	-32%	0%	12	2%	-11%
O=C(Nc1ccc(F)c(Cl)c1)c1cc(C2CCCN(S(=O)(=O)c3cccc4cccnc34)C2)on1 (centres undefined)	26µM*	?	·	3	1%	-3%
CCc1ccc2nc(SCC(=O)Nc3ccccc3N3CCOCC3)c(C#N)cc2c1	4.1µM*	4.6µM*	·	9	?	-6%
SMILES	TDP1 cell noCPT	TDP1 cell CPT	TDP1 block	IL1B secr inh	TGFb inhibitor	HepG2 viability
Cc1ccc(C(=O)Nc2ccccc2C(=O)O)cc1S(=O)(=O)Nc1ccccc1	23µM*	-29%	·	10	-10%	0%
COc1ccc(C(=O)NCCn2cc(SCC(=O)Nc3ccc4c(c3)OCCO4)c3ccccc32)cc1	21µM*	?	7%	·	?	0%
COc1ccc(NC(=O)CSc2nnnn2C2CCCC2)c(OC)c1	-2%	-1%	2%	-30	3%	-14%
COCCN(CCOC)c1nc(-c2ccc([N+](=O)[O-])cc2)nc2ccccc12	6.5µM*	0.58µM*	·	9	-2%	12%
COc1ccc(CCN2CC(C(=O)NC3CCOCC3)CCC2=O)cc1 (centres undefined)	6%	-5%	2%	22	2%	5%
Nn1cc(-c2ccccc2)nc1SCC(=O)N1CCN(S(=O)(=O)c2ccc3ccccc3c2)CC1	?	?	9%	-51*	?	-13%
CC1CCN(C(=O)C2CCN(c3ncnc4c3nc3n4CCCCC3)CC2)CC1	23µM*	?	3%	8	-18%	-2%
COc1ccc(-c2cc(C(F)(F)F)nc(S(=O)(=O)CCCC(=O)Nc3cccnc3Cl)n2)cc1OC	3.7µM*	2.3µM*	8%	-107*	?	-2%
CCS(=O)(=O)NCc1ccc2c(c1)cc(C)n2C	1%	13%	1%	-19	1%	1%
Cc1c(C(=O)Nc2cc(S(=O)(=O)N3CCOCC3)ccc2N2CCOCC2)oc2ccccc12	?	18µM*	2%	-8	-6%	-1%
Cc1cccc(N2CCN(C(=O)Cn3ccc4ccccc4c3=O)CC2)c1C	?	13µM*	3%	-7	-7%	-26%
COc1cccc(CN2C(=O)NC(C)(C3CCN(Cc4cccc(O)c4)CC3)C2=O)c1OC (centres undefined)	-26%	-21%	·	·	·	·
C=CCn1c(CNC(=O)c2cccs2)nnc1SCc1ccc(Cl)cc1Cl	?	?	-3%	?	-19%	-5%
C[C@@H]1CCCCO[C@H](CN(C)C(=O)NC2CCCCC2)[C@@H](C)CN([C@H](C)CO)C(=O)c2cc(NC(=O)c3ccccc3)ccc2O1	21µM*	?	·	?	1%	-31%
Cc1ccc(Cl)cc1N1CCN(C(=O)COc2cc(=O)n(C)c3ccccc23)CC1	23µM*	?	6%	·	?	-37%
O=C(COc1coc(CN2CCN(c3ccccc3)CC2)cc1=O)Nc1ccc(F)cc1	-27%	-39%	-4%	-7	6%	-13%
